In PubChem BioAssay (NCI) one finds growth data, which are given here for 40 molecules.

SMILES strings stand for the structures. The panel holds about 83,000 compounds, 20% with a hit somewhere; the sample as a whole holds those more often.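 Growth was measured after 48 h exposure to one concentration of compound in 96-well plates. Values under 10 count as active.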 A number with no mark means an inactive call. The source made the active and inactive calls.

This test concerns MDA-MB-468 breast. Nature of the test: NCI-60 one-dose screen, 48 h (100 = growth as untreated, 0 = no growth, -100 = all killed). The note with it: 10 µM unless noted.
For `Cc1nc(Sc2nc3ccc([N+](=O)[O-])cc3s2)sc1C`, the growth is 6.67% (active).
The value for `O=C1OCC/C1=C\OCCCO/C=C1\CCOC1=O` was 92.8%; that for `Nc1c(C(=O)Nc2ccc(Cl)cc2)cc(-c2nc3ccccc3s2)c(=O)n1NS(=O)(=O)c1ccc(Cl)cc1` was 110%.
The value for `N=C(N)c1ccc(-c2ccc(/C=C/c3ccccc3)s2)cc1` was -67.3% (active); that for `COC(=O)[C@]12CC[C@@H](C)[C@H](C)[C@@H]1C1=CC[C@@H]3[C@@]4(C)C[C@@H](OC(C)=O)[C@H](O)[C@@](C)(CO)[C@@H]4[C@H](O)C[C@@]3(C)[C@]1(C)CC2` was -90.6% (active).
For `CC(C)[C@@]12C[C@@H](OC(=O)[C@H]3CO3)[C@@](C)(O1)[C@@H]1CC[C@@H](C)[C@H]1[C@@H]2OC(=O)/C=C/c1ccccc1` the value was 85.8%; for `CCC1=C(c2ccc(OC)cc2)C(C)(C)Oc2cc(O)c(CN3CCCC3)cc21`, 69.5%; for `CNC(=O)c1cc(-c2ccc(NC(=O)Nc3ccc(N4CCOCC4)c(C(F)(F)F)c3)cc2)nc2cccnc12`, 29%.
With `COc1ccc(-c2nc3ccc(-c4nnc(SCC(=O)Nc5ccc(C(=O)/C=C/c6ccc(Cl)cc6)cc5)o4)cc3[nH]2)cc1OC`, the growth is 102%.
For `NC(=O)C(=Cc1ccc(Cl)cc1)C(N)=O` the value was 3.1% (active); for `CS(=O)(=O)c1ccc(-c2[nH]c3ccc(F)cc3c2/C=N/O)cc1`, 93.7%.
The value for `CN(C)CCCC1(c2ccc(F)cc2)OCc2cc(-c3cc4ccccc4s3)ccc21` (stereo not given) was -8.95% (active).
For `O=C1OC(c2ccc(-c3ccccc3)cc2)=C/C1=C/c1c2ccccc2cc2ccccc12` the value was 90.2%; for `Oc1[nH]c2ccc(Cl)cc2c1/C=c1/ccc2c(c1)N=C(c1cc(F)cc(F)c1)N=2`, 53%; for `Cc1[nH]c(N=Nc2ccccc2)nc1N=Nc1ccccc1`, 24.1%.
Regarding `Cc1nc2cncc(C#Cc3cncc(C(=O)Nc4ccc(CN5CCN(C)CC5)c(C(F)(F)F)c4)c3)c2nc1C`, the growth was 37.3%.
The value for `COC(=O)c1c2c(c(C)[n+]([O-])c1C)C(=O)C=C(NCc1ccc(F)c(Cl)c1)C2=O` was -70.5% (active); that for `CCCNc1nc(SC)nc(-c2cccc(N)c2)c1C#N` was 114%.
For `N#Cc1c(-c2ccc(C(F)(F)F)cc2)cc(NCC2CCS(=O)(=O)CC2)n2c1nc1ccccc12` the value was 78.1%.
The value for `COc1cccc(Cc2nn3cc(-c4ccccc4)nc3s2)c1` was 92.1%; that for `O=C(c1ccccc1)c1c(/C=C/c2ccccc2)nc2ccccc2c1/C=C/c1ccc(Br)cc1` was 94.3%; that for `NCCCN` was 107%.
On to `CN1CCN(c2ccc(Nc3nc(NCCNC(=O)c4ccc(F)cc4)c4sccc4n3)cc2)CC1`, for which the growth was 48.4%.
Turning to `COc1ccc(/C=C2\SC(=Nc3cc(C)[nH]n3)NC2=O)cc1`, the growth is 82.6%.
As for `COc1ccc(C(=O)c2no[n+]([O-])c2C(=O)c2ccc(OC)cc2)cc1`, the growth was -88.4% (active).
The value for `CN1CCN(C(=O)c2c3c(n4ccccc24)C(=O)c2ncccc2C3=O)CC1` was 88.4%; that for `O=C1OC(=O)C2C1C1(Cl)C(Cl)=C(Cl)C2(Cl)C2C(=O)OC(=O)C21` (stereo not given) was 94.3%.
The value for `Oc1cccc(CCc2ccc(Oc3cc(CCc4cccc(O)c4)cc(O)c3O)cc2)c1` was 82.5%; that for `CCc1nn2c(-c3ccccc3)c(-c3cc(OC)c(OC)c(OC)c3)nc2s1` was 66%; that for `O=C(NC1CCCC1)c1ccc(N2CCC(NCc3cccc(C(F)(F)F)c3)CC2)cc1` was 77.7%.
For `NC(C(=O)O)C(O)c1ccco1` (stereo not given) the value was 102%.
`Cc1ccc(NC(=O)CCl)cc1Cl`: the growth is 108%.
For `Nc1cccc(NC(=O)C(=O)Nc2cccc(N)c2)c1` the value was 117%; for `Oc1c(Cl)cc(Cl)cc1CNc1nccnn1`, 109%.
Consider `NS(=O)(=O)N(c1cc(C(F)(F)F)cc(C(F)(F)F)c1)C1CCN(Cc2ccc(F)cc2)CC1`, for which the growth is 52.9%.
The value for `Cc1cc(NCc2cc(Nc3ccnc4cc(Cl)ccc34)ccc2F)nc(N2CCCC2)n1` was -35.4% (active); that for `O=C(CSc1nc2c(n1Nc1ccccc1)-c1ccccc1SC2)Nc1nccs1` was 104%; that for `CN1Cc2c(cc(CN3CCCCC3)n2C)C(c2ccc(Br)cc2)C1` (stereo not given) was 56.2%.
For `COc1ccc(-c2nsc3c2NC(=O)CC3c2ccc(F)cc2)cc1` (stereo not given) the value was 1.54% (active).
In the case of `O=C1/C(=C/c2cccc(Br)c2)COc2ccc(O)c(O)c21`, the growth was -47.5% (active).
